Screening results from PubChem.
ALR inh: inhibitors of human sulfhydryl oxidase ALR | 290,000 compounds, 3.8% hits | AID 485317 | inhibition, % (concentration not given with the values) | P55789 | purified ALR, DTT oxidation, H2O2 HRP-luminol luminescence;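 active = mean replicate inhibition above about 79%, with every replicate also reaching it, limit read from the data; inconclusive = only one of the two criteria met; inactive = mean below limit and not every replicate reaching it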
Target sequence (P55789 whole entry, looked up): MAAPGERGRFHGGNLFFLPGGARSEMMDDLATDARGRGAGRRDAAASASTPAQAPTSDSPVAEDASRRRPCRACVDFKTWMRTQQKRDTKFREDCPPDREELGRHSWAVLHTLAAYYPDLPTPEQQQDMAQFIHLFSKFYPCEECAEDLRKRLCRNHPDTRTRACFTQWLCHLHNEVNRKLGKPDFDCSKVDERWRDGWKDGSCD
AI-2 QS mod: Vibrio harveyi AI-2 quorum sensing modulation. Vibrio harveyi JMH597 AI-2 luminescence/OD600 ratio, 9 h; active compounds read low; strain lacks LuxN and CqsS sensors; 0 = neutral-control median. activity change, % at 7.5 µM. 300,000 compounds, 0.4% hits. AID 2094; in the data active = activity change below about -75%, passing the limit was not always enough; inconclusive = no clear call, values can overlap the other calls;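 note: luminescence divided by OD600 gain over 9 h not by final OD600 alone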
HIF act: HIF pathway transcriptional activation; U2OS HRE-luciferase reporter, luminescence; normalized: DMSO 0%, desferrioxamine 100%; activation, % at 7.5 µM (by protocol); 300,000 compounds, 0.32% hits; AID 1910;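 active = mean activation of at least 10% of the iron chelator positive control signal, with at least half of replicates also reaching 10%; inconclusive = mean and replicate majority disagree about reaching 10%; inactive = mean and most replicates under 10%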
SUMO Mot1 rescue: inhibitors of SUMOylation pathway: yeast Mot1-301 growth rescue. S. cerevisiae Mot1-301 growth rescue, ATP luminescence, 38.5C; percent above DMSO median, 100 means doubled. growth rescue, % at 18.8 µM. 320,000 compounds, 1% hits. AID 2716;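 active = every valid replicate shows activation above 250% relative to neutral control wells; inactive = the rest, any valid replicate at or below 250%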;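 note: OY570 slx delta 5 strain wells were the positive control but not used for scaling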
* hit, by the source's call; ? = inconclusive; . = no result shown. Hits are enriched below; roughly 4.8% of the tested compounds scored in any of these assays.

SMILES	ALR inh	AI-2 QS mod	HIF act	SUMO Mot1 rescue
Cc1ccc2c(c1)c(C)c(C)n2CC(O)CN1CCCCC1C (stereo unspecified)	95*	15	.	-5
Cc1cccc(N2CCN(C3=NC(=O)C(Cc4ccccc4)S3)CC2)c1 (stereo unspecified)	33	-8	0	-4
CN(C)CCNC(=O)C(=O)NCC(c1ccc2c(c1)OCO2)N1CCN(c2ccc(F)cc2)CC1 (stereo unspecified)	99*	25	1	-10
CCCc1cc(=O)oc2cc(C)cc(OC(C)C(=O)NCCCn3ccnc3)c12 (stereo unspecified)	-24	1	0	-22
COc1ccc(N2CCN(C(CNC(=O)C(C)C)c3ccc4c(c3)OCO4)CC2)cc1 (stereo unspecified)	86*	6	0	1
O=C(CSc1nc(O)c(Cc2ccccc2)c(=O)[nH]1)Nc1nnc(SCc2ccccc2)s1	30	18	-1	207
CC(C)(C)NC(=O)/C(=C/c1ccco1)c1ccccc1	90*	39	0	1
Cc1cc2c(NCc3ccccc3)ncnc2s1	-5	-1	0	15
CNS(=O)(=O)c1cc(Nc2ncnc3sccc23)ccc1C	.	3	0	-7
COc1cccc(N2C(=O)CC(c3c[nH]c4ccccc34)C2=O)c1 (stereo unspecified)	-10	11	1	-6
O=C(C1CCN(S(=O)(=O)c2cnc[nH]2)CC1)N(CCc1ccccc1)Cc1ccccc1	-26	31	1	417*
COCCn1c(SCC(=O)NC2CC2)nc2ccccc21	0	.	.	-7
O=C(c1ccc(OC2CCN(Cc3ccc(F)cc3)CC2)cc1)N1CCCC1	-7	30	53*	75
Cc1cc(-c2ccccc2)nc2cc(C(=O)NCc3ccco3)nn12	93*	38	0	88
Cc1ccc(Sc2ncccc2C(=O)O)cc1C	58	-86*	0	-13
COc1ccc(CC(=O)Nc2ccc(F)c(F)c2F)cc1S(=O)(=O)N1CCOCC1	.	.	.	16
O=C(NCC(c1ccco1)N1CCCC1)c1cc(S(=O)(=O)N2CCOCC2)ccc1Cl (stereo unspecified)	-2	.	.	2
Cc1ccc(NC(=O)CSc2nc(=O)n(Cc3ccncc3)c3c2CCC3)c(C)c1	46	30	1	-15
COc1ccc(N2CCN(C(=O)CCC(=O)N3CC(C)Oc4ccccc43)CC2)cc1 (stereo unspecified)	78*	4	0	25
COc1ccccc1CNC(=O)CS(=O)Cc1nc(-c2ccccc2C)oc1C (stereo unspecified)	99*	3	0	-2
COc1ccc(-n2nc(C(=O)O)nc2-c2ccccc2)cc1	100*	43	0	14
COCCNC(=S)N(CCc1c(C)[nH]c2ccccc12)Cc1ccco1	87*	-2	-2	1
CCN1CCN(c2cc(C)c3cc(NC(=O)CCC(=O)N4CCN(c5ccccc5)CC4)ccc3n2)CC1	91*	-1	0	65
Cc1cccc(NC(=O)CSc2nccn2C)c1	100*	12	1	1
COC(=O)c1ccccc1NC(=O)c1ccccc1N(C)S(C)(=O)=O	.	9	.	18
SMILES	ALR inh	AI-2 QS mod	HIF act	SUMO Mot1 rescue
Cc1oc2cc3oc(=O)c(CC(=O)N[C@@H](C)C(=O)NC(Cc4ccc(Cl)cc4)C(=O)O)c(C)c3cc2c1C (stereo partly specified)	98*	10	0	-7
CCOC(=O)c1ccc(NC(=O)c2nn(CC)cc2Br)cc1	-6	26	2	349*
CCn1c(SCC(=O)c2ccc(C)cc2)nnc1-c1ccoc1C	67	8	1	4
COC(=O)[C@]1(Cc2ccccc2)N[C@H](CN(C)C(=O)Nc2ccc(C(F)(F)F)cc2)[C@@H]2C(=O)N(C)C(=O)[C@@H]21	-7	.	.	4
CCOc1cc(CNCc2cccnc2)cc(Br)c1OCC(N)=O	-2	7	-2	-5
NC(=O)SCC(=O)Nc1ccccc1C(=O)O	94*	21	-1	5
COc1cccc(CCNC(=O)CC2C(=O)NCCN2CC(C)(C)C)c1 (stereo unspecified)	-7	17	0	551*
COc1ccc(-c2nc(=S)[nH][nH]2)cc1	99*	7	0	126
CN(C)S(=O)(=O)Nc1ccc(Oc2ccccc2)cc1	-5	-93*	0	13
CCOC(=O)c1c(NC(=O)C2C3C=CC(CC3)C2C(=O)O)sc(C)c1C (stereo unspecified)	8	29	-1	298*
CCCN(CC(=O)Nc1ccccc1C)C(=O)/C=C/c1ccc(S(=O)(=O)N2CCCCCC2)cc1	5	2	-1	-10
CCn1c(CNC(C)=O)nnc1SCC(=O)c1ccc(Br)cc1	96*	12	.	0
O=C(NCc1ccc2c(c1)OCO2)c1cc2c(s1)CSC2	97*	7	0	-11
C=CCc1c(O)nc(SCC(=O)c2ccccc2)[nH]c1=O	99*	19	1	0
CCN1CCN(C(=O)CSCc2nc(-c3ccc(OC)c(OC)c3)oc2C)CC1	99*	97	0	-8
O=C1NC(=O)/C(=C\c2ccc(O)cc2O)S1	99*	38	0	.
COc1ccc(S(=O)(=O)N2CCOCC2)cc1NC(=O)COC(=O)c1oc2ccccc2c1C	-3	.	.	10
COc1ccccc1C(=O)NCCC(=O)NC1CCC(C)CC1 (stereo unspecified)	-2	.	.	-5
Cc1cc(Br)ccc1NC(=O)C1CCN(S(=O)(=O)c2cnc[nH]2)CC1	-2	27	0	-9
CC(=O)C(Cc1ccccc1)NC(=O)COC(=O)c1ccc(-n2cnnn2)cc1 (stereo unspecified)	-1	.	.	10
O=C(NNc1cccc(Cl)c1)c1cccnc1Cl	98*	1	0	344*
OCCNCC(O)CN1c2ccccc2Sc2ccccc21 (stereo unspecified)	99*	16	0	-9
CN(C(=O)c1ccc(NC(=O)Cc2cccc(NC(=O)C3CCCN(C(=O)C4CCCC4)C3)c2)cc1)C1CCCC1 (stereo unspecified)	1	.	.	17
Cc1[nH]nc(N=Cc2c(O)n(C)c(=O)n(C)c2=O)c1-c1ccccc1	-1	-3	0	-28
CCn1c(-c2ccc(N(C)C)cc2)nc2ccccc21	99*	42	2	8
SMILES	ALR inh	AI-2 QS mod	HIF act	SUMO Mot1 rescue
O=c1c2ccccc2nc(-c2ccccc2)n1CCN1CCOCC1	.	18	0	0
COCc1ccc(CN2CCCCC2C(=O)Nc2ccc(Oc3ccccc3)nc2)o1 (stereo unspecified)	-3	24	0	-6
Nc1cc(=O)nc(SCC(=O)Nc2ccccc2)n1-c1ccccc1	2	4	-1	0
CCc1ccc(CNC(=O)C2CCCN(S(=O)(=O)N(CC)c3ccccc3)C2)cc1 (stereo unspecified)	-8	-1	0	-5
COc1ccccc1N1CCN(S(=O)(=O)CCNC(=O)CC2CCCCC2)CC1	5	12	0	-6
COc1ccc(C(=O)/C=C/c2ccc(O)cc2)cc1	98*	1	1	-16
Cc1ccccc1CSCC(=O)N/N=C/c1cccs1	98*	16	0	26
COc1ccccc1CNS(=O)(=O)c1ccc(Cl)s1	-1	4	0	20
